Bioassay records: PubChem, National Center for Advancing Translational Sciences (NCATS)
Sampled rows, rich in hits. Any-hit rate of the full collection: about 6.8%.
SW480 rerep = inducers of DNA re-replication in SW480 colon cancer cells. hit rate 1.8% among 340,000. Potency, µM (highest dose often 46.1 µM), actives largely listed as activators. SW480 DNA re-replication, Hoechst DNA content imaging, 48 h; also: nearly all actives have a fitted effect of over 55% in size
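Hoechst fluorescence of nuclei (405 nm excitation, 500-530 nm emission) measured by plate-scanning imager after 48 hr compound exposure at 37 C; re-replication scored as increased number of nuclei with elevated intensity.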
PINK1 modulator = modulators of PINK1 expression. PINK1 immunofluorescence, high-content cytometry, 24 h. Potency, µM (top dose mostly 76.6 µM), most hits filed as activators. hit rate 0.2% among 410,000; active = well fitted activation curve with a large enough effect; inconclusive = small, poorly fitted or top-dose-only effect; cell line not stated here; also: nearly all actives have a fitted effect of over 65% in size
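Stable cell line, 250 cells/well, 12 h attachment; compounds pinned at 5 concentrations, 24 h; CCCP control. Fixed with nuclear dye, primary antibodies 12 h at 10 degrees C, secondary plus cell stain; laser-scanning cytometer read.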
PTAP TSG101 blk = blocks PTAP/TSG101 interaction to inhibit HIV-1 budding; Fluorescence polarization, FITC-PTAP peptide / Tsg101 binding; Q99816; Potency, µM (highest dose often 115 µM), actives largely listed as inhibitors; 340,000 tested, under 10 active; active = well fitted inhibition curve with a large enough effect in the main read-out, with a control signal flat, not every such curve was filed as active; inconclusive = small, poorly fitted or top-dose-only effect, or effect the other way, or a change in a side signal; inactive = no such curve, though single readings can be large or run the other way
Target sequence (Q99816 whole entry, looked up): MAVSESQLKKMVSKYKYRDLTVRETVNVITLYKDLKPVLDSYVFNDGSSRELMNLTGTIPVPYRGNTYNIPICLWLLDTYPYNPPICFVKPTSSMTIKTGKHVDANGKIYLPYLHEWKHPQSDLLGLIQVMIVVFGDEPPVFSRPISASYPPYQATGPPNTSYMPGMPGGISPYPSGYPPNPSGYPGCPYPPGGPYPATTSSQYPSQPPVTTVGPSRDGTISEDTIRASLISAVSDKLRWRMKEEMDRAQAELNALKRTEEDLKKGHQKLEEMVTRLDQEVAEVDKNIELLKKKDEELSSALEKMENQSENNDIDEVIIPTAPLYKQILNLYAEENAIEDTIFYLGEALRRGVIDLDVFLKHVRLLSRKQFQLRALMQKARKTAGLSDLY
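Compounds were pin-transferred onto Tsg101 binding domain (10 uM final) in HEPES pH 7.5 buffer, then FITC-PTAP peptide was added at 50 nM final. After 20 min at RT, polarization reported peptide displacement across a qHTS concentration series.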
KB-V1 MDR tox = kills drug-selected multidrug resistant KB-V1 cells; KB-V1 MDR cells viability, CellTiter-Glo, 72 h; Potency, µM (highest dose often 46.1 µM), usual class: cytotoxic; hit rate 3.4% among 400,000; AID 1347076; also: nearly all actives have a fitted effect of over 60% in size
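qHTS viability screen in drug-selected KB-V1 MDR cells: 72 h compound treatment at 37 degrees C, ATP luminescence end point.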
KB-3-1 tox = kills parental KB-3-1 adenocarcinoma cells. KB-3-1 viability, CellTiter-Glo ATP luminescence, 72 h. Potency, µM (top dose mostly 46.1 µM), actives largely listed as cytotoxic. hit rate 1.4% among 400,000; also: nearly all actives have a fitted effect of over 60% in size
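Cytotoxicity in the drug-sensitive parental line KB-3-1 was scored as loss of CellTiter-Glo luminescence following 72 h incubation with compound. Values come from curve fitting of normalized concentration-response data.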
MCF10A rerep = induces DNA re-replication in MCF 10a normal breast cells | MCF 10A DNA re-replication, Hoechst nuclear intensity, 48 h | AID 624296 | Potency, µM (doses to about 46.1 µM), usual class: activators | hit rate 2.9% among 350,000; also: nearly all actives have a fitted effect of over 50% in size
Numbers stand for hits; - = inactive; ? = inconclusive; . = no result shown; [ ] = another dose, or the depositor's remark. Unless noted, calls follow the shape of the dose curve; as a rule, active = well fitted curve in the direction sought with a large enough effect; inconclusive = small, poorly fitted or top-dose-only effect, or another doubt; inactive = no such curve, though single readings can be large; an effect the other way counts as inactive or inconclusive.

SMILES | SW480 rerep | PINK1 modulator | PTAP TSG101 blk | KB-V1 MDR tox | KB-3-1 tox | MCF10A rerep
COc1ccc(-c2nn(-c3ccccc3)cc2/C=C/C(=O)OCC(=O)Nc2ccc(C#N)cc2)cc1 | - | - | - | 9.2µM | - | -
COc1cccc(CNC(=O)COCc2cc(-c3ccc4c(c3)OCO4)on2)c1 | . | - | . | - | - | .
CCN(CC)S(=O)(=O)c1cc(NC(=O)c2ccccc2OCc2c(C)noc2C)ccc1C | - | - | - | 7.3µM | - | -
CC(=O)c1ccc(Nc2nc(=O)c3cccnc3s2)cc1 | - | - | - | - | - | -
COc1cc(C(=O)Oc2ccccc2/C=N/NC(=O)c2ccc(C)cc2)cc(OC)c1OC | ? | - | - | - | 8.2µM | ?
CC1(C)Cc2c(C#N)c(NCCN3CCOCC3)nc(-c3ccco3)c2CO1 | - | - | - | - | - | 23.1µM
N#Cc1ccc(-c2ccco2)nc1SCC(=O)c1ccc(Cl)cc1 | - | ? | - | - | - | 7.94µM
COC(=O)c1c(C)oc2ccc(N(C(=O)c3ccncc3)S(=O)(=O)c3ccc4ccccc4c3)cc12 | - | - | - | ? | ? | 3.3µM
COC(=O)c1ccccc1-c1cc(C)cc2c1OC(CNC(=O)c1cc(C)on1)C2 (stereo not drawn) | . | - | . | . | . | .
CCN(C(=O)CSc1nc(-c2ccccc2)no1)c1cccc(C)c1 | . | 13µM | . | - | 6.5µM | .
CC(=O)N1c2c(cc(Br)cc2S(=O)(=O)Nc2ccc(OC(F)(F)F)cc2)CC1C (stereo not drawn) | . | - | . | - | - | .
CCc1ccc(NC(=O)Cn2c(=O)n(-c3cc(C)cc(C)c3)c(=O)c3oc4ccccc4c32)cc1 | . | - | . | . | . | .
Cc1cc(C)c2c(N)c(C(=O)NN)sc2n1 | ? | - | - | - | - | ?
CCCc1cc(NCCN(C)C)n2c(nc3ccccc32)c1C#N | - | - | - | - | - | -
O=C(CSc1ccc(Cl)cc1)Nc1cccc(-c2nc3ncccc3o2)c1 | - | - | - | 15µM | ? | -
Nc1c(S(=O)(=O)c2ccccc2)c2nc3ccccc3nc2n1Cc1ccco1 | ? | - | - | 23µM | ? | ?
O=C(OCCC12CC3CC(CC(C3)C1)C2)c1ccc(NCc2cc(O)ccc2O)cc1 | ? | - | - | ? | 15µM | ?
C=CC[n+]1c(-c2ccccc2)csc1NC(C)(C)C | - | - | - | - | - | -
CN(C)c1ccc(C=O)c(O)c1 | . | . | . | - | - | .
CC(=O)Nc1ccc(S(=O)(=O)N[C@@H](C)C(=O)OCC(=O)Nc2ccc3c(c2)OCCO3)cc1 | - | - | - | - | - | -
CCOc1ccc(NC(=O)C(=O)c2cc(C)n(-c3cc(C)cc(C)c3)c2C)cc1 | . | - | . | - | - | .
COC(=O)c1cc(Cl)c(NC(=O)/C=C/c2ccc(Cl)cc2)cc1OC | ? | ? | - | - | - | ?
COc1ccc(/C=N/NC(=O)c2cccc(NC(=O)c3ccccc3Cl)c2)cc1 | 6.5µM | - | - | - | 16µM | 2.6µM
CCOC(=O)c1c(-c2ccccc2)csc1NC(=O)/C(C#N)=C\c1ccc(O)c(OC)c1 | ? | - | - | - | - | 2.3µM
CN1C[C@@H]2C(c3ccc(C(F)(F)F)cc3)C3(c4ccc(C#N)cc4)CC2(C3)[C@H]1c1ccccc1 (stereo partly drawn) | - | - | - | - | - | -
SMILES | SW480 rerep | PINK1 modulator | PTAP TSG101 blk | KB-V1 MDR tox | KB-3-1 tox | MCF10A rerep
NNc1nc2c(-c3ccc(Cl)cc3)nnn2c2ccccc12 | 8.2µM | - | - | - | - | 5.8µM
O=C(CCl)c1ccc2c(c1)CCCC2 | . | - | . | - | - | .
COc1ccc(OC)c(C2CC(=O)c3c([nH]c(C(=O)OCC4CCCCC4)c3C)C2)c1 (stereo not drawn) | . | - | . | - | - | .
O=C(NCCc1ccco1)C(=O)NCC1CCCN1S(=O)(=O)c1ccccc1 (stereo not drawn) | 16.4µM | - | - | ? | ? | ?
COc1cccc(C(=O)NC(=NCCc2c[nH]c3ccc(OC)cc23)Nc2nc(C)cc(C)n2)c1 | . | - | . | 23µM | - | .
O=C(COC(=O)Cc1ccccc1[N+](=O)[O-])Nc1nnc(-c2ccccc2)o1 | - | - | - | ? | - | 18µM
N#Cc1nc(Cc2cccc3ccccc23)oc1NCC1CCCO1 (stereo not drawn) | - | - | . | 16µM | - | -
Cc1ccc2[nH]c3c(c2c1)CCCC3=O | - | - | - | 1.8µM | 1.8µM | -
Cn1cc(C(=O)NC2CCCCC2)c(=O)c2cc(S(=O)(=O)N3CCCC3)ccc21 | - | - | - | 9.2µM | - | -
CC1(c2nnc(-c3ccccc3)o2)CC(c2ccc(Cl)cc2)=NO1 (stereo not drawn) | - | - | - | - | - | -
Cc1nc2ccccn2c1-c1csc(Nc2cccc(C(=O)O)c2)n1 | - | - | - | - | - | -
Cc1cccc(NC(=O)N2CCC(C(=O)c3ccc(F)cc3)CC2)c1 | 2.3µM | - | - | - | - | -
CC(C)(C)c1ccc(/C=N/OCC(=O)NCc2ccc(F)cc2)cc1 | 20.6µM | - | - | ? | - | ?
NC(=O)N1CCN(CCCN2c3ccccc3Sc3cc(Cl)ccc32)CC1 | . | - | . | - | - | .
COC(=O)COc1ccc(Oc2nc(NC(C)(C)C)nc(N(C)C)n2)nn1 | . | - | . | . | . | .
Cc1ccc(CN2CCOc3ccc(C(C)(O)COc4ccccc4)cc3C2)o1 (stereo not drawn) | . | - | . | . | . | .
CCCN1C(=O)c2[nH]nc(-c3cccc(OC)c3)c2C1c1ccccn1 (stereo not drawn) | . | - | . | . | . | .
Cn1c(/C=C/c2cccc(Br)c2)nc2ccccc2c1=O | 18µM | - | - | ? | ? | 23µM
O=C(CCS(=O)(=O)c1ccccc1)N(CCCN1CCOCC1)c1nc2ccc(F)cc2s1 | - | - | - | ? | ? | 18.4µM
COc1ccc(CCNc2nc3c(c(=O)n(C)c(=O)n3C)n2Cc2ccccc2Cl)cc1OC | . | - | . | ? | - | .
CCc1nc2cc(C(=O)N(C)CC3COCCO3)cc(NC(=O)c3ccccc3OC)c2n1C (stereo not drawn) | . | - | . | . | . | .
COc1cc(OC)nc(-n2ncc(Br)c(Br)c2=O)n1 | - | - | - | ? | 6.5µM | 4.6µM
CCCCn1c2ccc(C)cc2c2nnc(SCCN3CCCCC3)nc21 | ? | ? | - | - | 18µM | -
COc1ccc(Cl)cc1Cn1c(C)c(C(=O)NCc2ccc(C#N)cc2)sc1=O | . | - | . | ? | - | .
O=C(CNC(=O)c1cccc(F)c1)N/N=C/c1cc(Br)ccc1OC(=O)/C=C/c1ccco1 | 5.2µM | - | - | - | ? | -
